Pf Dd2 inh: qHTS Primary assay for Inhibitors of Plasmodium falciparum Dd2 growth in vitro. P. falciparum Dd2 growth, SYBR Green, 72 h. Potency, µM (series often up to 28.9 µM), for the others: at the top dose activity, negative = inhibition, usual class: inhibitors. hit rate 4.3% among 120,000; active = well fitted inhibition curve with a large enough effect;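 also: plate controls were DMSO vehicle for no effect and reference drug for full effect; nearly all actives have a fitted effect of over 65% in size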
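Readout: SYBR Green fluorescence, 485 nm excitation, 535 nm emission, after ~16 h lysis at 37C. Before that, Dd2-infected red cells (2.5% hematocrit) grew 72 h with compound, 29 uM top final concentration.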
An asterisk follows results filed as active; i = inactive; [ ] = another dose, or the depositor's remark. The full list was thinned out, with hits kept by preference. Potency is read from the fitted curve at half-maximal effect.

SMILES	Pf Dd2 inh
CCOC(=O)c1cccc(NC(=O)C2CCCN(S(=O)(=O)c3cc(Br)cc4c3N(C(=O)CC)CC4)C2)c1 (stereo unspecified)	-23.3%
Cc1nc(C2CC(NC(=O)c3ccc(C)c(N4CCNC4=O)c3)C2)cc(=O)[nH]1 (stereo unspecified)	-13.0%
CN1CCC(C(=O)N2CCC3(CC2)OC(=O)N(Cc2ccccc2F)C3(C)c2ccccc2)CC1 (stereo unspecified)	5.62µM*
COc1ccccc1OCCn1c(NC(=O)c2ccccc2Cl)nc2ccccc21	-9.4%
CCN(CC)C(=O)c1sc2c(c1C)c(=O)n(CCc1ccccc1)c(=O)n2Cc1ccc(F)cc1Cl	10µM*
CN1CCN(C(=O)c2ccc3c(c2)N(Cc2ccc(C(F)(F)F)cc2)C(=O)c2ccccc2S3)CC1	0.398µM*
COc1ncccc1-c1nccn2c(C3CN(Cc4ccccc4O)C3)ncc12	-42.1%[44.1 µM]
Cc1ccccc1C(=O)Nc1sc2c(c1C(=O)O)CCC(C(C)(C)C)C2 (stereo unspecified)	-27.1%
CN1C(=O)CC(C(=O)O)C12CCN(Cc1cccc(-c3ccccc3)c1)CC2 (stereo unspecified)	-16.1%
COc1ccc(CNC(=O)CC[C@]23CC[C@](C)(O)C[C@H]2C(C)(C)C[C@@H]3NC(=O)CC(C)(C)C)cc1	i
O=C(Nc1ccc(C(F)(F)F)cc1)N1CCCC1c1nncn1C1CCCC1 (stereo unspecified)	i
Fc1ccc(OC2CNC2)c(F)c1	15.5%[44.1 µM]
COc1ccc(-c2ccc3ncc(Nc4ccnc(N5CCOCC5)c4)n3n2)cc1OC	-1.3%[44.1 µM]
CCOc1ccc(N2CC(c3nc(-c4cc(OC)c(OC)c(OC)c4)no3)CC2=O)cc1 (stereo unspecified)	36.2%
CN(C)c1nc2c(c(=O)[nH]1)CCN(Cc1ccc(Cl)cc1)CC2	-3.8%[5.79 µM]
CC(=O)Nc1cccc(C(=O)N2CCC(n3cc(-c4nc(C)no4)nn3)C2)c1 (stereo unspecified)	i
CC1CCC2(CC1)NC(=O)N(CC(=O)Nc1ccc(Cl)cc1C(F)(F)F)C2=O (stereo unspecified)	i
Cc1ccc(C)c(N2CCN(C(=O)c3ccc4c(c3)N(Cc3ccc(F)cc3)C(=O)c3ccccc3S4=O)CC2)c1 (stereo unspecified)	-15.9%
Cc1[nH]c2c(c1C(=O)N1CCCC(CCc3ccc(F)cc3)C1)C(=O)CCC2 (stereo unspecified)	i
Cc1noc(-c2cn(C3CCCN(C(=O)c4ccc(C)c(F)c4)C3)nn2)n1 (stereo unspecified)	i
Cc1cccc(NC(=O)Cn2c(N(C)Cc3ccccc3)nc(C)cc2=O)c1	5.01µM*
Cc1noc(C)c1S(=O)(=O)N1CCCCCCNC(=O)CC1	3.5%
CC(C)C(=O)N1CCN(c2nc3c(s2)CC(C(=O)NCc2ccco2)CC3)CC1 (stereo unspecified)	12.6µM*
COc1ccc(-c2c(C)c3cc(OC(=O)N4CCOCC4)ccc3oc2=O)cc1OC	i
CCOCC(=O)N1CCC2(CC1)CN(C1CCC1)CC2COC (stereo unspecified)	i
SMILES	Pf Dd2 inh
CN(C)C(=O)C1CN(Cc2cccnc2)CC12CCOCC2 (stereo unspecified)	7.5%
Cc1cncc(C(=O)N2CC(CO)C3(CCNCC3)C2)c1 (stereo unspecified)	19.8%
N#Cc1cccc(CN2C[C@@H](CO)[C@H](NC(=O)c3ccccc3)C2)c1	-17.0%
CC(=O)Nc1ccc(CC(=O)NCCc2noc(C3CC3)n2)cc1	52.2%
CNC(=O)c1cccc(-c2cnc(Nc3ccc(F)c(Cl)c3)c3c2CCO3)c1	11.2µM*
CCC1(C(=O)NCCCN2CCCC2=O)CCCCC(=O)N1 (stereo unspecified)	34.1%
COc1ccc(-c2cc(C[C@H]3CNCC[C@H]3CC(=O)NC(C)C)no2)cc1	i
CC(=O)Nc1ccc(NC(=O)c2cc3sc(C)c(CN4CCCCC4)c3[nH]2)cc1	2.24µM*
O=C(NCCN1CCCCC1)c1ccc(-c2nnc3ccc(NC(=O)C4CCC4)cn23)cc1	1.26µM*
COCC1CN(C2CCC2)CC12CCN(C(=O)c1cn(C)cn1)CC2 (stereo unspecified)	13.8%
CC(C)(C)c1cc(C[C@@H]2CC[C@H](O)[C@@H](CNC(=O)C3CCC3)O2)no1	0.2%[44.1 µM]
CSc1nccc(-c2ccccc2CO)n1	-10.5%
COc1ccc(F)c(CN2CCC(CO)(CN3CCCC3)CC2)c1	i
COc1ccc(CNC(=O)N2CCC(c3noc(-c4ccccc4)n3)C2)cc1 (stereo unspecified)	7.2%[5.79 µM]
COc1ccc(N2CC(c3noc(-c4ccc(OC)cc4C)n3)CC2=O)cc1 (stereo unspecified)	-15.8%
Clc1ccc(CCNC(c2nnc(-c3ccccc3)o2)c2ccccc2Cl)cc1 (stereo unspecified)	11.2µM*
Cc1ccc(C(=O)N2CCCC(c3nn(-c4ccccc4)c(=O)[nH]3)C2)cc1 (stereo unspecified)	i
COCCCn1c(C)cnc1C1CCN(C(=O)COc2ccccc2)C1 (stereo unspecified)	-18.3%
COCc1nncn1C1CCN(S(=O)(=O)c2ccc(F)c(Cl)c2)CC1	2.7%
CNCc1cn(C[C@H]2CC3CCN2C[C@@H]3C(=O)NC2CC2)nn1 (stereo partly specified)	-8.0%[44.1 µM]

Bioassay records: PubChem, National Center for Advancing Translational Sciences (NCATS)
